Measurements reported in PubChem BioAssay AID1259341 (Broad Institute, 2017).
Calls of active or inactive are those of the source.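 Rule for the calls: active = activity change under -35% in any replicate well, with more than 20 beads read in that well; inactive = the rest.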

molecular target: Caspase recruitment domain-containing protein 9 (Homo sapiens) + E3 ubiquitin-protein ligase TRIM62 (Homo sapiens) (UniProt Q9H257+Q9BVG3); experiment: CARD9/TRIM62 protein interaction inhibitors – cell lysate, HEK293FT lysates, Luminex bead ELISA, primary screen (AID 1259341); conditions: PE fluorescence, hits give low values, concentration not given here;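 note: PE anti-Flag signal of Flag-CARD9 captured by myc-TRIM62 beads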
Sequence (Q9BVG3 whole entry, looked up, the tested form may be a part): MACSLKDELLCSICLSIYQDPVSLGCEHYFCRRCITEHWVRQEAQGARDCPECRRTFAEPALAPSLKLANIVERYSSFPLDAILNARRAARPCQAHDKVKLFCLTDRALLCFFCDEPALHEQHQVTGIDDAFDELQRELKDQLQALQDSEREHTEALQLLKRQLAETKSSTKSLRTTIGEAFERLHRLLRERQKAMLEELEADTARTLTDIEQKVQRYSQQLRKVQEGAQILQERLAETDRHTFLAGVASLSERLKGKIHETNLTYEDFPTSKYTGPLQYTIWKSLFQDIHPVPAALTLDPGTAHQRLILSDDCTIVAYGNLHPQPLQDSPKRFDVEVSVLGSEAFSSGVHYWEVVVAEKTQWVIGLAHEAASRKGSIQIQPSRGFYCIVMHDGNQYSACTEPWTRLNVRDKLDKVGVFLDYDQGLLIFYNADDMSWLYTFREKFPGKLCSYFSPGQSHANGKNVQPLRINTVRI
Sequence (Q9H257 whole entry, looked up, the tested form may be a part): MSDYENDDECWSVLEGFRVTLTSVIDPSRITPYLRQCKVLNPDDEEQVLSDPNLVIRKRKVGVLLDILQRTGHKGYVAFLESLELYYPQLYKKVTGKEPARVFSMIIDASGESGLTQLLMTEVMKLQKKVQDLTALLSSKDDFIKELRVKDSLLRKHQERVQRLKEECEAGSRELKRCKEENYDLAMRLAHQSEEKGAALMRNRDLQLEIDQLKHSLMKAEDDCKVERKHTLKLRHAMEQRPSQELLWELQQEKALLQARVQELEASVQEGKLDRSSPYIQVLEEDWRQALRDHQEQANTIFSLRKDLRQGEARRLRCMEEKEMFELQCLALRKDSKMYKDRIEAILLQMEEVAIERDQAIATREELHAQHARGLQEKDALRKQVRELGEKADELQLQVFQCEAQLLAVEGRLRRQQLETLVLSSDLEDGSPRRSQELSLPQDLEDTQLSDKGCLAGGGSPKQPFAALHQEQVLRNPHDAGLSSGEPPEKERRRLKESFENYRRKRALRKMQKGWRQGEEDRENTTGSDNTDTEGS

SMILES | activity change, negative = inhibition
O=C(Nc1nc(-c2ccco2)c(-c2ccco2)s1)C1CCC1 | -9.96% (inactive)
Cc1ccc(-c2cc(C(=O)Nc3ccccn3)c3ccccc3n2)o1 | -4.7% (inactive)
N#Cc1c(-c2ccco2)cc(-c2ccccn2)nc1N | 1.52% (inactive)
COCCCNC(=O)C1CCN(c2ccc(N3CCOCC3)nn2)CC1 | 28.3% (inactive)
Cc1ccc2cc(CN(Cc3ccco3)S(C)(=O)=O)c(=O)[nH]c2c1 | 5.89% (inactive)
Cc1ccc(C(=O)Nc2ccc(N3CCC(C(N)=O)(N4CCCCC4)CC3)c(C(=O)O)c2)cc1 | -42.4% (inactive)
Cc1noc(CN(C)C(=O)c2cc(-c3ccco3)nc3c(C)c(Cl)ccc23)n1 | -1.57% (inactive)
COc1ccc(CNC(=O)c2nc(Nc3ccc(C)cc3)c3ccccc3n2)cc1 | -5.2% (inactive)
Cc1cncc(-c2ccc(S(N)(=O)=O)cc2F)c1 | -3.94% (inactive)
CCc1nccn1CCC(=O)N1C[C@H](CO)C[C@H](CN2CCCC2)C1 | 4.55% (inactive)
Cc1scc(C(=O)NCc2ccco2)c1-c1ccccc1 | 1.82% (inactive)
COc1ccc(-c2nc(SCC(=O)N3CCN(c4ccccc4OC)CC3)n[nH]2)cc1 | 23.5% (inactive)
COc1ccc(S(=O)(=O)Nc2ccc3c(c2)C(=O)N([C@H](C)CO)C[C@H](C)[C@@H](CN(C)C(=O)C2CCCCC2)OCCCC[C@H](C)O3)cc1 | -4.07% (inactive)
CN(C)C(CN=C1NS(=O)(=O)c2ccccc21)c1ccco1 (stereo unspecified) | -0.48% (inactive)
Cc1c(C(=O)OCC2CCCO2)[nH]c2c1C(=O)CC(c1ccco1)C2 (stereo unspecified) | -1.75% (inactive)
O=C(O)Cc1c[nH]c2cccc(O)c12 | 0.751% (inactive)
O=C(Cn1c(=O)cc(C(=O)N2CCc3ccccc3C2)c2ccccc21)NCc1ccc2c(c1)OCO2 | -5.84% (inactive)
CC(C(=O)N1CCCC1)N1CCN(c2ccccc2O)CC1 (stereo unspecified) | 5.92% (inactive)

SMILES | activity change, negative = inhibition
O=C1NC(c2ccc(Br)cc2)Nc2sc3c(c21)CCC3 (stereo unspecified) | -3.86% (inactive)
CCOc1cc2c(C#N)c(N3CCNCC3)nc(N)c2c(N)n1 | -2.85% (inactive)
CCOC(=O)c1ccc(-c2ccc(C3CC(=O)Nc4cc5c(cc43)OCCO5)o2)cc1 (stereo unspecified) | -0.752% (inactive)
O=C(O)c1ccc2nc(-c3ccco3)c(-c3ccco3)nc2c1 | -13.9% (inactive)
COc1ccc(F)c(CN2C[C@H]3CC[C@@H]2CN(Cc2cscn2)C3)c1 | -3.76% (inactive)
CC(=O)Nc1ccc(Nc2nc(-c3nnc(-c4cccc(C)c4)o3)nc3ccccc23)cc1 | -1.95% (inactive)
O=C(Nc1nncs1)c1cc(-c2ccco2)nc2ccccc12 | -5.26% (inactive)
COCC(=O)n1nc(-c2ccco2)nc1NCc1cccs1 | -2.31% (inactive)
O=[N+]([O-])c1ccc2nn(Cc3ccccc3)cc2c1 | 16.2% (inactive)
C=CCNc1ncnc2c1CCN(C(=O)c1ccc(CSC)o1)CC2 | 2.9% (inactive)
CCCc1oc(C(=O)O)cc1CN | -4.57% (inactive)
NC(=O)C1(N2CCCCC2)CCN(c2ncc(NC(=O)c3ccccc3F)cc2C(=O)O)CC1 | -10.2% (inactive)
O=C(NCCCN1CCOCC1)c1cc(-c2ccco2)nc2ccccc12 | -23.9% (inactive)
COc1ccc(-c2nnc(-c3nc(Nc4ccc(NC(C)=O)cc4)c4ccccc4n3)o2)cc1 | 9.87% (inactive)
O=C1c2ccccc2-c2nc3ccccc3nc21 | -4.55% (inactive)
C[n+]1cccc2cccc(O)c21 | -2.89% (inactive)
CCCOc1ccc(CCC(=O)O)cc1 | -3.23% (inactive)
C(=C\c1ccco1)/c1nc2ccccc2[nH]1 | -9.75% (inactive)
